The results in this text go back to ChEMBL document CHEMBL3988442, “University of Dundee, Small-Polar-MMV Screening Library” (2021).

For some of these results: Results with a measured potency or affinity are listed apart.

Holding throughout (set-up): scale not given: direction of the effect not stated beside the values
For test [1], the target named is Protein translocase subunit SecA (Escherichia coli (strain K12)) (UniProt P10408). Nature of the test: Assay to Identify E. coli SecA ATPase Inhibitors. Conditions: 30 µM. The test is classed as functional.
Test [2] concerns the target T1, Ubiquitin-activating enzyme e1, putative (Leishmania donovani (strain BPK282A1)) (UniProt E9BSI1).
T1 sequence (whole entry): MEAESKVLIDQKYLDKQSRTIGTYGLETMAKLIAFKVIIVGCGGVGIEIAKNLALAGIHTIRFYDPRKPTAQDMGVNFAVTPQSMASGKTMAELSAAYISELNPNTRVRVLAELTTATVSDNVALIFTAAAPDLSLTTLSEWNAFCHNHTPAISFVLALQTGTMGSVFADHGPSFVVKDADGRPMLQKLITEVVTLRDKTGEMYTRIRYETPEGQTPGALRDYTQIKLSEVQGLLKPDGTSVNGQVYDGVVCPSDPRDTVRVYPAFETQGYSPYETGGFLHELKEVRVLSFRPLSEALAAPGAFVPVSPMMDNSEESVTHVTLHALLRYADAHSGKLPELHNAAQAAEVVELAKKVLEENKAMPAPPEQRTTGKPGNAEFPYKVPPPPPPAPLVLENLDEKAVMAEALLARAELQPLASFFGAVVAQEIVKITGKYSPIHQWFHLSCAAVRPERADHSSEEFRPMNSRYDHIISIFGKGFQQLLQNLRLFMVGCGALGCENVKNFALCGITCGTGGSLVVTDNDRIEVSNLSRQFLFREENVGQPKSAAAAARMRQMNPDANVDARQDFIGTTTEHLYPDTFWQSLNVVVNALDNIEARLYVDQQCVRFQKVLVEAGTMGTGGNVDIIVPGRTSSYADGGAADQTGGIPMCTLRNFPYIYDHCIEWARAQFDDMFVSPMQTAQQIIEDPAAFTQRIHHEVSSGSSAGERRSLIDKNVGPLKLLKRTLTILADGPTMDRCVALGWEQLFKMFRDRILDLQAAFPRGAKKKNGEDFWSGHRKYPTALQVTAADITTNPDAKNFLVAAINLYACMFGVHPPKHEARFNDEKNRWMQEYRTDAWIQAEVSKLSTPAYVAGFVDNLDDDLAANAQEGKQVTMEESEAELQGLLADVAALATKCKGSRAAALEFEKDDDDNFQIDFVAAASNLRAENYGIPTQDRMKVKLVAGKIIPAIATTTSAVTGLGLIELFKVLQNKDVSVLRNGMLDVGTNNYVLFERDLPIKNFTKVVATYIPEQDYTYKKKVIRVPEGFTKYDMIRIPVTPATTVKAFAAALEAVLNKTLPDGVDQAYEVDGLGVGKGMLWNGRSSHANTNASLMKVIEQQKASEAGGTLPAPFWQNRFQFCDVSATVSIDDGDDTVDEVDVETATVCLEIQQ
As to the kind of experiment: Leishmania donovani Ubiquitin Activating Enzyme (LdE1). The test is classed as functional. As to conditions: 30 µM.

Test [3] addresses AMP-activated protein kinase, AMPK (Homo sapiens) (UniProt P54646+O43741+P54619+Q9UGJ0+Q9Y478+Q13131+Q9UGI9). As to the kind of experiment: AMP-dependent Kinase enzyme assay. An in vitro enzyme assay that detects ADP turnover that is directly proportional to AMPK activity. This uses naive AMPK that is activated during the assay with MK-8722. The test is classed as functional. As to conditions: 30 µM.

In test [4] the target is Sialic acid-binding Ig-like lectin 9 (Homo sapiens) (UniProt Q9Y336). As to the kind of experiment: Hs-Siglec9 ALPHAscreen SOP 20170721. As to conditions: 10 µM. In general terms: Bead proximity is the source of the signal in Alpha formats.
Test [5] has as its system Trypanosoma cruzi. Nature of the test: Trypanosoma cruzi phosphomannomutase and mannose-1-phosphate guanylyltransferase assay. The test is classed as functional. Conditions: 10 µM.
In test [6] the target is T2, Arginase-2, mitochondrial (Homo sapiens) (UniProt P78540).
T2 sequence (whole entry): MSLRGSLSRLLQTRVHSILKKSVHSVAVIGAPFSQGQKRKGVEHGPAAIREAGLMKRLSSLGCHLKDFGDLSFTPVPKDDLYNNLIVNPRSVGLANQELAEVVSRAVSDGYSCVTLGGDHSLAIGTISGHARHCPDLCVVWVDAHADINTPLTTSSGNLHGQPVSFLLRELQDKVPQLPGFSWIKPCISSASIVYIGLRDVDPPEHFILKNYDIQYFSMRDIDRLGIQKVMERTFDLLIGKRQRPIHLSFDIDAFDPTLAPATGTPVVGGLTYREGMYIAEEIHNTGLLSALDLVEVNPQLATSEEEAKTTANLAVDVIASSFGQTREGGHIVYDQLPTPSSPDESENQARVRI
Nature of the test: in vitro enzyme assay to detect the production of urea directly proportional to the activity of Arginase II. Also: in the data most compounds retested in dose-response had high values. The test is classed as functional. As to conditions: 33.3 µM.

Test [7] addresses T3, Proteasome subunit beta (Trypanosoma cruzi) (UniProt O96673).
T3 sequence (whole entry): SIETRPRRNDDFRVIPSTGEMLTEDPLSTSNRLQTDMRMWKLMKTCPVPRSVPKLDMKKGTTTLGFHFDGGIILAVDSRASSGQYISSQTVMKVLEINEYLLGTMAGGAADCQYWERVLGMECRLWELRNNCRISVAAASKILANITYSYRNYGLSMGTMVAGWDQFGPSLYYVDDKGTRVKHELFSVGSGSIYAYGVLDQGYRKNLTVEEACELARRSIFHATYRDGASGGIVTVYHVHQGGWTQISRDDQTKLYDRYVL
Nature of the test: Trypanosoma cruzi proteasome chymotrypsin-like activity (TcProtChymo) assay. Also: in the data most compounds retested in dose-response had high values. The test is classed as functional. As to conditions: 9.37 µM.

The species entered for test [8] is Homo sapiens. As to the kind of experiment: To identify inhibition of the IFN signalling (Jak-Stat) pathway via expression of an eGFP reporter gene under the control of an IFN-stimulated response element (ISRE) containing MxA promoter. Conditions: 30 µM. It is filed as functional.
The target of test [9] is T4, Tyrosyl-tRNA synthetase, putative (Trypanosoma cruzi (strain CL Brener)) (UniProt Q4DSP6).
T4 sequence (whole entry): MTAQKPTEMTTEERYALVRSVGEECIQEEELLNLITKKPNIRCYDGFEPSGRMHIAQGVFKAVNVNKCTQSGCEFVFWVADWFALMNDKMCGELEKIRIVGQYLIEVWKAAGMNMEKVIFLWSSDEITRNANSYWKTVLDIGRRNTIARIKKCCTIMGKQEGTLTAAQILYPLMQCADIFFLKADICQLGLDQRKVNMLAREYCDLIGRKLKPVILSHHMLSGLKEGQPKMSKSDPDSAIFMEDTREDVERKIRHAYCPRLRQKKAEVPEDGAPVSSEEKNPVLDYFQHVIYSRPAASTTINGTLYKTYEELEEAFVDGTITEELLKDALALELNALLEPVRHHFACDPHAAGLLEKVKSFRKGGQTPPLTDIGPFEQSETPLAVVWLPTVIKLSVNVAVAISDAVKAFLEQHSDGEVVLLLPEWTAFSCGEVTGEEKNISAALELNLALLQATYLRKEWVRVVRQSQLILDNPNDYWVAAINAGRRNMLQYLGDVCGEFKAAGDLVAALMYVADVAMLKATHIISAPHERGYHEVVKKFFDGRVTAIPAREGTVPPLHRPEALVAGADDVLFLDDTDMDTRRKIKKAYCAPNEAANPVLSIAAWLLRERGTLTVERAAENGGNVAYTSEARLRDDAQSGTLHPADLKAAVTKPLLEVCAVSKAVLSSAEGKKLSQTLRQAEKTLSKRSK
As to the kind of experiment: Trypanosoma cruzi tyrosyl tRNA synthetase (TcYRS) _High Tyrosine SOP. Also: in the data most compounds retested in dose-response had high values. Conditions: 30 µM. The test is classed as functional.

Test [10] has as its target T4, Tyrosyl-tRNA synthetase, putative (Trypanosoma cruzi (strain CL Brener)). As to the kind of experiment: Trypanosoma cruzi tyrosyl tRNA synthetase (TcYRS) SOP. It is filed as functional. Conditions: 30 µM.
Test [11] deals with Chromo domain-containing protein 1 (Saccharomyces cerevisiae (strain ATCC 204508 / S288c) (Baker's yeast)) (UniProt P32657). As to the kind of experiment: ScCHD-1 Enzyme Inhibition Assay. Also: in the data most compounds retested in dose-response had high values. It is filed as functional. As to conditions: 30 µM.
Chain of Chromo domain-containing protein 1 (Saccharomyces cerevisiae (strain ATCC 204508 / S288c) (Baker's yeast)) (P32657 whole entry, the tested form may be a part): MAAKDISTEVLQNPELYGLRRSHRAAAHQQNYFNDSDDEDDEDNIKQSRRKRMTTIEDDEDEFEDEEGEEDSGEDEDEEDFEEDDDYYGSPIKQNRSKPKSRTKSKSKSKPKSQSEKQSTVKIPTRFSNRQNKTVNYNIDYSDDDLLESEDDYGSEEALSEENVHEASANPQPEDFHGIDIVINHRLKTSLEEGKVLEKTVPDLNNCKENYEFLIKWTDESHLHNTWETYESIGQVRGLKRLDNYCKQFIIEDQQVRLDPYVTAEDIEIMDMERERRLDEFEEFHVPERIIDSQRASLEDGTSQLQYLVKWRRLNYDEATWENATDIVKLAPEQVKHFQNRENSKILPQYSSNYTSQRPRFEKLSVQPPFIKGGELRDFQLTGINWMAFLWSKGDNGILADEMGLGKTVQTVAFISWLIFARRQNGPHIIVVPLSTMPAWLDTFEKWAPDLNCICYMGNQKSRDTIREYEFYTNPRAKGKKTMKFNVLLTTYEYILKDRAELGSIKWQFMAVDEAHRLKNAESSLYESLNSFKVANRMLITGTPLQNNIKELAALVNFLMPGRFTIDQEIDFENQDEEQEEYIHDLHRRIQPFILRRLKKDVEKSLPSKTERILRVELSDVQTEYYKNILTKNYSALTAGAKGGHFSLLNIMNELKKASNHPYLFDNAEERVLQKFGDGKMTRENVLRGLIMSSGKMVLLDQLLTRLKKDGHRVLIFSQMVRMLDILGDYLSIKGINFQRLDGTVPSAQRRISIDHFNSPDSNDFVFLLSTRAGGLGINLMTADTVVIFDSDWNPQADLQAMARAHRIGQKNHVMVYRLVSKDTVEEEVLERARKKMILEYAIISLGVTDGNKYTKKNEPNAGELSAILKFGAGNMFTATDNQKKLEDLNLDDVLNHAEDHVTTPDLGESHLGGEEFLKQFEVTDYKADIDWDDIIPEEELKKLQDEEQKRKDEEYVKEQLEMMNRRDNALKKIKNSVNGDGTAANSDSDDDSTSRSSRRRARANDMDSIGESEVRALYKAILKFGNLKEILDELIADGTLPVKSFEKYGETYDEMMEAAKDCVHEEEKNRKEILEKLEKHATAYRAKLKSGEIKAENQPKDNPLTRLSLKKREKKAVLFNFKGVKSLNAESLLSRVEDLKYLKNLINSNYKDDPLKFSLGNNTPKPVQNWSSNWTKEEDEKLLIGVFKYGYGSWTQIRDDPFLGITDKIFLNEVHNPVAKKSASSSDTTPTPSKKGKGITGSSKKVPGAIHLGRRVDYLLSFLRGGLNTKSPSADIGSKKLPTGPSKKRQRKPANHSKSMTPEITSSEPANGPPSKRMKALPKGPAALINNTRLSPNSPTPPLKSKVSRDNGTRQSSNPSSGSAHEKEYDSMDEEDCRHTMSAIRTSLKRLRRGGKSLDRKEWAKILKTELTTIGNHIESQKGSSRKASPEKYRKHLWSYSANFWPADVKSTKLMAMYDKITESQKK

Chain of Protein translocase subunit SecA (Escherichia coli (strain K12)) (P10408 whole entry): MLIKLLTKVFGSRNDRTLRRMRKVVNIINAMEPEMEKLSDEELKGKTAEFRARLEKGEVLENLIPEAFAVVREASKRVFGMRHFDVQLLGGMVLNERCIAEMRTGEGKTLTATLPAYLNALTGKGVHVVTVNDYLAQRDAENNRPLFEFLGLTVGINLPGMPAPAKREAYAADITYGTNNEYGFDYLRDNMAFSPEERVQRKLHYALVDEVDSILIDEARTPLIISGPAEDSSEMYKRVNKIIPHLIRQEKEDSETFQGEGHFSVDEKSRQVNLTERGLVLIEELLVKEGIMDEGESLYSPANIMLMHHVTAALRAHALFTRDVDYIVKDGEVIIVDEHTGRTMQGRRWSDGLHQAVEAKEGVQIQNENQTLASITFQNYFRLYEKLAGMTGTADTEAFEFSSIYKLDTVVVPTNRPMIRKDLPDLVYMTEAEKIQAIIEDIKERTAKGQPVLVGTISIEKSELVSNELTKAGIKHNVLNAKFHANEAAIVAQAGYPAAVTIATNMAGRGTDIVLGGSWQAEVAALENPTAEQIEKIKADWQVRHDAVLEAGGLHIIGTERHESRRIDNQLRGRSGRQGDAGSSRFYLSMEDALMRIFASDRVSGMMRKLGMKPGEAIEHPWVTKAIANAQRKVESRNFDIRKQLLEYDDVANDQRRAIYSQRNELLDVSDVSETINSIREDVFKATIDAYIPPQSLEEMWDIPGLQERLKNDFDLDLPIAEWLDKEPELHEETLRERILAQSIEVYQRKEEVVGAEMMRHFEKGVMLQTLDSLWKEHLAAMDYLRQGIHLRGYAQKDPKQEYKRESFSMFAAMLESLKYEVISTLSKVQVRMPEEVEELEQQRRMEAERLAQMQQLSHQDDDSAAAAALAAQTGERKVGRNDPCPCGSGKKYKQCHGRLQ
Chain of Sialic acid-binding Ig-like lectin 9 (Homo sapiens) (Q9Y336 whole entry): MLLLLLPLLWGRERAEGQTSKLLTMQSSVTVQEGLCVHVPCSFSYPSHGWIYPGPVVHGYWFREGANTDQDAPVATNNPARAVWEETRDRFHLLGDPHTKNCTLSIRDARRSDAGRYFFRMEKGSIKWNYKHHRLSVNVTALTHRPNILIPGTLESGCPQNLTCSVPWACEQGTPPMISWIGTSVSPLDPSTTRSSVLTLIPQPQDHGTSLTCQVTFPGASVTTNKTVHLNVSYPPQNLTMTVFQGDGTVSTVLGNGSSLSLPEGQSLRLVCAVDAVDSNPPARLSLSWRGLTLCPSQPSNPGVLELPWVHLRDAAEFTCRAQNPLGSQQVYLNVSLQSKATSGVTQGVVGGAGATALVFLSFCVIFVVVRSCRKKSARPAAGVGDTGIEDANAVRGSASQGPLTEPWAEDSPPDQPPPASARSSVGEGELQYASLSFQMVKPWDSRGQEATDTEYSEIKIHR

Consider `CC(Cc1ccco1)NC(=O)Nc1cnn(CC(N)=O)c1` (stereo unspecified), for which the Percent Effect was 1.02% in [1]; 6.33% in test [2]; 5.31% in test [3]; 0.769% in test [4]; -6.67% in [5]; 2.8% in test [6]. Also, the Percent Effect was 11% in test [7]; 9.49% in [8]; 4.17% in test [9]; 7.59% in [10]; -2.83% in test [11].
With `CN(C)c1ncnc2c1CCN(CC1CCCC1)CC2`, the Percent Effect in [1] was -3.48%; in [2], 5.41%; in test [3] it was 5.95%; in test [4] it was -2.79%; in test [5] it was -3.81%; in test [6], -4.14%. Further, the Percent Effect in test [7] is 15.1%; in test [8] it was -8.91%; in [9] it was 4.32%; in [10], 15.4%; in [11], 1.8%.
For `CCCN1C(=O)CC(N2CCN(c3ccc(F)cc3)CC2)C1=O` (stereo unspecified), the Percent Effect in test [1] is -0.321%; in test [2], 13.2%; in [3] it was 5.3%; in [4] it was -9.41%; in test [5], -3.99%; in test [6], -7.1%. For the same molecule, the Percent Effect in test [7] is 11.6%; in test [8], 11.5%; in test [9] it was 0%; in test [10], 7.79%; in test [11], -5.52%.
For the molecule `CNC(=O)C(NC(=O)c1nccn2ccnc12)c1ccc(F)c(F)c1` (stereo unspecified), the Percent Effect was -5.39% in test [1]; 13.5% in test [2]; -2.95% in test [3]; 5.66% in [4]; 5.27% in test [5]; 16.2% in test [6]. The Percent Effect in test [7] is 19%; in [8] it was -10.6%; in [9] it was 5.94%; in test [10], 15.8%; in test [11], 23.6%.
For the molecule `Cc1cnc(NC(=O)N2CCCC2)s1`, the Percent Effect in test [1] was -4.49%; in [2], 2.7%; in test [3], -1.71%; in test [4], 2.98%; in [5] it was 8.5%; in test [6] it was -0.744%. In addition, the Percent Effect in test [7] was determined as 15.4%; in [8], 6.72%; in test [9] it was 1.07%; in test [10], 3.7%; in test [11] it was 1.48%.
Take `O=S(=O)(C1CC1)N1CCC2(COCc3cnc(N4CCOCC4)nc32)C1` (stereo unspecified): the Percent Effect in [1] is 1.84%; in [2], 14.7%; in test [3], 1.88%; in test [4], -4.21%; in test [5], -2.55%; in [6] it was -6.16%. Also, the Percent Effect in test [7] was 9.61%; in [8] it was 13.3%; in test [9], 1.06%; in [10] it was 5.13%; in test [11] it was -7.85%.
As to `CN(CC1(O)CCCN(c2ccccn2)C1)C(=O)Cc1ccsc1` (stereo unspecified), the Percent Effect in [1] is -5.09%; in test [2] it was 4.05%; in [3], 12%; in test [4], 3.61%; in test [5] it was -0.198%; in [6], -1.62%. Besides, the Percent Effect in test [7] is -2.18%; in test [8] it was -8.8%; in test [9], 6.45%; in test [10], 9.09%; in [11] it was 3.9%.
On to `COc1c(CNC2CCOc3ccccc32)c(C(C)C)nn1C` (stereo unspecified), for which the Percent Effect in test [1] was -0.153%; in test [2] it was -48.6%; in test [3] it was -2.39%; in [4], 7.95%; in test [5], 1.58%; in test [6] it was 0.924%. The Percent Effect in test [7] was 3.95%; in test [8] it was 0.812%; in [9], 7.92%; in [10], 18.3%; in test [11] it was -6.55%.
`Cc1ccc(C2COCCN2C(=O)c2ccc(CN(C)C)cc2)o1` (stereo unspecified): the Percent Effect in test [1] was -0.657%; in test [2] it was -5.33%; in [3], -1.26%; in test [4] it was 2.6%; in test [5] it was -1.85%; in test [6], 2.08%. Besides, the Percent Effect is 4.01% in test [7]; 0.868% in test [8]; 1.64% in test [9]; 1.24% in test [10]; -0.0158% in [11].
In the case of `Cn1cc(CCNC(=O)NCc2nnc3n2CCC3)cn1`, the Percent Effect in [1] was -2.08%; in test [2], 15.2%; in test [3], -4.15%; in test [4], 10.9%; in test [5], -1.6%; in test [6], 2.28%. For the same molecule, the Percent Effect in test [7] is -0.573%; in test [8], 4.78%; in test [9], 1.48%; in [10], 16.5%; in test [11] it was -6.44%.
`Cc1ccc(NS(=O)(=O)c2cc3c(c(C(=O)O)c2)OCCO3)c(F)c1`: the Percent Effect in test [1] is -10.1%; in [2] it was 13.2%; in test [3], -8.4%; in [4] it was 15.9%; in [5], 10.6%; in [6], 1.08%. The Percent Effect in test [7] is 11.2%; in [8], -1.31%; in [9], 2.46%; in test [10], 13.6%; in test [11], -9.81%.
